Results reported in ChEMBL document CHEMBL1961873, “Compounds: GSK PKIS; Assays: Nanosyn kinase panel” (2012).
Several values for one entry are separate records, joined by “and”; a condition that tells them apart may be missing. Equal values may be shown once.

molecular target: Serine/threonine-protein kinase PAK 5 (Homo sapiens) (UniProt Q9P286); conditions: at 0.1 µM
Sequence (Q9P286 whole entry, looked up): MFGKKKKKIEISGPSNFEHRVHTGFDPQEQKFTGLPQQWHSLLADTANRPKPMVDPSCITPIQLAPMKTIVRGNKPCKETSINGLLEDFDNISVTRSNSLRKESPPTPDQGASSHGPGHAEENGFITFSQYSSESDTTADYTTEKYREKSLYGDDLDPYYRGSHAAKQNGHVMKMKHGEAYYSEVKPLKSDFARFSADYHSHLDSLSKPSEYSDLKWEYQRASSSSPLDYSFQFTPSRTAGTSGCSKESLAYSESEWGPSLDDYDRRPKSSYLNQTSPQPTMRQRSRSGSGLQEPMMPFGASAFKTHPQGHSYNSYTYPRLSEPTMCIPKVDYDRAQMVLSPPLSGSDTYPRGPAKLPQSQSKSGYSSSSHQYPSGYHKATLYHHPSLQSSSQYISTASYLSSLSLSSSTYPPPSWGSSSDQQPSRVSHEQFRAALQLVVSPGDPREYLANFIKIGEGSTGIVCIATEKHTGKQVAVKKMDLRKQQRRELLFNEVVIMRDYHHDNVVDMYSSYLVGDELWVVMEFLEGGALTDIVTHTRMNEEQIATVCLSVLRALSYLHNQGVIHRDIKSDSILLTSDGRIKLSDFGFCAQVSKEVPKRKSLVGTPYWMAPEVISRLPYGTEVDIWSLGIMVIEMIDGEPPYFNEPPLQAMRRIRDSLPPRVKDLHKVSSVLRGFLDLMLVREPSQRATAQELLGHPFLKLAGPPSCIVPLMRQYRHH

SMILES | inhibition
NS(=O)(=O)c1ccc(N/N=C2\C(=O)Nc3ccc(C(=O)NCc4ccncc4)cc32)cc1 | 9.16%
CCCNc1cccc(-n2ncc3c(N/N=C/c4ccncc4)ncnc32)c1 | 8.4%
c1cnn2ncc(-c3ccnc(NCCCN4CCOCC4)n3)c2c1 | 2.65%
O=C(Nc1n[nH]c2nnc(-c3cccnc3)cc12)C1CC1 | -4.39%
COC(=O)Nc1nc2cc(Oc3ccc(NC(=O)Nc4ccccc4)cc3)ccc2[nH]1 | -3.58%
Fc1ccc(Nc2nccc(-c3c(-c4ccc(C(F)(F)F)cc4)nn4ncccc34)n2)cc1F | -0.66%
CCS(=O)(=O)c1ccc(OC)c(Nc2ncc(-c3cccc(F)c3)o2)c1 | 7.29%
CN1CCC(C(=O)Nc2n[nH]c3nc(-c4ccc(O)cc4)c(Br)cc23)CC1 | -5.26%
CC1=C(C(=O)Nc2ccc3[nH]nc(C)c3c2)C(c2ccc(C(F)(F)F)cc2)CC(=O)N1 (configuration not stated) | 10.3%
COc1cccc(-n2ncc3c(N/N=C/c4ccc(C(=O)NCCN(C)C)cc4)ncnc32)c1 | 12.8%
N#Cc1ccc2c(-c3ccnc(NC4CC4)n3)c(-c3ccc(F)cc3)nn2c1 | 1.73%
COc1ccc(Nc2ncc(-c3ccccc3)o2)cc1OC | -8.21%
Nc1nccc(-c2c(-c3ccc(F)cc3)ncn2C2CCNCC2)n1 | -9.21% and 0.56%
Cc1cc(O)cc(C)c1/C=C/c1cncc(C(N)=O)c1 | 9.11%
N#Cc1cccc(Nc2ncc(-c3ccccc3)o2)c1 | -5.2%
CC1=C(C(=O)Nc2ccc3[nH]ncc3c2)C(c2ccc(F)cc2)N=C(c2ccc(C(F)(F)F)nc2)N1 (configuration not stated) | 5.14%

SMILES | inhibition
COc1cc2c(cc1Nc1nc(Nc3cccc(F)c3C(N)=O)c3cc[nH]c3n1)N(C(=O)CN1CCN(C(C)C)CC1)CC2 | 2.45%
COc1cc(N2CCN(C(C)C)CC2)ccc1Nc1nc(Nc2cccc(F)c2C(=O)O)c2cc[nH]c2n1 | 3.7%
Cn1c(-c2nonc2N)nc2cnccc21 | -1.86%
Fc1cccc(COc2ccc(Nc3ncncc3C#Cc3ccccc3)cc2Cl)c1 | 1.61%
CN(c1ccc(NC(=O)NCCN2CCOCC2)cc1)c1ccnc(Nc2ccc(CS(C)(=O)=O)cc2)n1 | 12.2%
COc1cc(Nc2ncc(-c3ccccc3)o2)cc(OC)c1 | 2.83%
COC(=O)Nc1nc2ccc(Oc3ccc(NC(=O)Nc4cc(C(F)(F)F)ccc4F)cc3)cc2s1 | 0.53%
c1ccc(-c2n[nH]cc2-c2ccnc(-c3ccc(OCCn4ccnc4)cc3)c2)nc1 | -0.74%
OCCCNc1nccc(-c2c(-c3ccc(F)cc3)nn3cc(C(F)(F)F)ccc23)n1 | -4.85%
O=C(O[C@H]1CN[C@H](C#Cc2cc3ncnc(Nc4ccc5c(ccn5Cc5cc(F)ccc5F)c4)c3s2)C1)N1CCOCC1 | -0.09%
NC(=O)c1ccc2c(-c3ccnc(NCCCO)n3)c(-c3ccc(F)cc3)nn2c1 | 0.64%
FC(F)(F)CNc1nccc(-c2cnn3ncccc23)n1 | 1.55%
CS(=O)(=O)Nc1ccc(-c2cc(-c3ccccc3)cc(C(N)=O)c2N)cc1 | 1.42%
CS(=O)(=O)CCNCc1ccc(-c2ccc3ncnc(Nc4ccc(OCc5cccc(C(F)(F)F)c5)cc4)c3c2)o1 | 4.72%
COc1cccc(Nc2nccc(-c3cnn4ncccc34)n2)c1 | 8.25%

molecular target: Serine/threonine-protein kinase PAK 5 (Homo sapiens) (UniProt Q9P286); conditions: at 1 µM

SMILES | inhibition
NS(=O)(=O)c1ccc(N/N=C2\C(=O)Nc3ccc(C(=O)NCc4ccncc4)cc32)cc1 | 11.3%
CCCNc1cccc(-n2ncc3c(N/N=C/c4ccncc4)ncnc32)c1 | 5.05%
c1cnn2ncc(-c3ccnc(NCCCN4CCOCC4)n3)c2c1 | 1.01%
O=C(Nc1n[nH]c2nnc(-c3cccnc3)cc12)C1CC1 | -1.42%
COC(=O)Nc1nc2cc(Oc3ccc(NC(=O)Nc4ccccc4)cc3)ccc2[nH]1 | -3.97%
Fc1ccc(Nc2nccc(-c3c(-c4ccc(C(F)(F)F)cc4)nn4ncccc34)n2)cc1F | -1.33%
CCS(=O)(=O)c1ccc(OC)c(Nc2ncc(-c3cccc(F)c3)o2)c1 | 9.85%
CN1CCC(C(=O)Nc2n[nH]c3nc(-c4ccc(O)cc4)c(Br)cc23)CC1 | -8.73% and 0.52%
CC1=C(C(=O)Nc2ccc3[nH]nc(C)c3c2)C(c2ccc(C(F)(F)F)cc2)CC(=O)N1 (configuration not stated) | -2.13%
COc1cccc(-n2ncc3c(N/N=C/c4ccc(C(=O)NCCN(C)C)cc4)ncnc32)c1 | 7.55%
N#Cc1ccc2c(-c3ccnc(NC4CC4)n3)c(-c3ccc(F)cc3)nn2c1 | 3.22%
COc1ccc(Nc2ncc(-c3ccccc3)o2)cc1OC | -5.61%
Nc1nccc(-c2c(-c3ccc(F)cc3)ncn2C2CCNCC2)n1 | -3.77% and 2.85%
Cc1cc(O)cc(C)c1/C=C/c1cncc(C(N)=O)c1 | 0.51%
N#Cc1cccc(Nc2ncc(-c3ccccc3)o2)c1 | 1%
CC1=C(C(=O)Nc2ccc3[nH]ncc3c2)C(c2ccc(F)cc2)N=C(c2ccc(C(F)(F)F)nc2)N1 (configuration not stated) | -1.73%

SMILES | inhibition
COc1cc2c(cc1Nc1nc(Nc3cccc(F)c3C(N)=O)c3cc[nH]c3n1)N(C(=O)CN1CCN(C(C)C)CC1)CC2 | 3.7%
COc1cc(N2CCN(C(C)C)CC2)ccc1Nc1nc(Nc2cccc(F)c2C(=O)O)c2cc[nH]c2n1 | 4.16%
Cn1c(-c2nonc2N)nc2cnccc21 | -0.53%
Fc1cccc(COc2ccc(Nc3ncncc3C#Cc3ccccc3)cc2Cl)c1 | 0.61%
CN(c1ccc(NC(=O)NCCN2CCOCC2)cc1)c1ccnc(Nc2ccc(CS(C)(=O)=O)cc2)n1 | 13.5%
COc1cc(Nc2ncc(-c3ccccc3)o2)cc(OC)c1 | 4.51%
COC(=O)Nc1nc2ccc(Oc3ccc(NC(=O)Nc4cc(C(F)(F)F)ccc4F)cc3)cc2s1 | -1.37%
c1ccc(-c2n[nH]cc2-c2ccnc(-c3ccc(OCCn4ccnc4)cc3)c2)nc1 | 4.05%
OCCCNc1nccc(-c2c(-c3ccc(F)cc3)nn3cc(C(F)(F)F)ccc23)n1 | -5.58%
O=C(O[C@H]1CN[C@H](C#Cc2cc3ncnc(Nc4ccc5c(ccn5Cc5cc(F)ccc5F)c4)c3s2)C1)N1CCOCC1 | -5.06%
NC(=O)c1ccc2c(-c3ccnc(NCCCO)n3)c(-c3ccc(F)cc3)nn2c1 | -4.27%
FC(F)(F)CNc1nccc(-c2cnn3ncccc23)n1 | 1.35%
CS(=O)(=O)Nc1ccc(-c2cc(-c3ccccc3)cc(C(N)=O)c2N)cc1 | 0.16%
CS(=O)(=O)CCNCc1ccc(-c2ccc3ncnc(Nc4ccc(OCc5cccc(C(F)(F)F)c5)cc4)c3c2)o1 | 5.29%
COc1cccc(Nc2nccc(-c3cnn4ncccc34)n2)c1 | 5.51%
